Source: PubChem BioAssay (Tox21)
Records with an inconclusive call do not appear. Active and inactive are the calls of the source. Unless noted, calls follow the shape of the dose curve; as a rule, active = well fitted curve in the direction sought with a large enough effect in the repeat runs; inconclusive = weak or mixed curves; inactive = no such curve, though single readings can be large; an effect the other way counts as inactive or inconclusive.

Columns and labels:
[1] = A CellTox Green Cytotoxicity Assay to monitor cytotoxicity in HEK293 cells - 32 hour (AID 1224881); details: CellTox Green fluorescence; series mostly up to 76.8 µM; also: nearly all actives have a fitted effect of over 40% in size
Procedure, shortened: (§1)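 Read-out: fluorescence of a cell-impermeant cyanine dye staining DNA of dead cells, proportional to cytotoxicity. HEK293, 600 cells/well with reagent, compound (23 nL DMSO) added after 5 h; reads at 0, 8, 16, 24, 32, 40 h.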

[2] = A CellTox Green Cytotoxicity Assay to monitor cytotoxicity in HepG2 cells - 0 hour (AID 1224882); details: CellTox Green fluorescence; series mostly up to 76.8 µM; also: nearly all actives have a fitted effect of over 35% in size
Procedure, shortened: (§2)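 HepG2, 600 cells/well premixed w/ CellTox Green; 5 h settle, 37 C/5% CO2; pintool cpd add (DMSO); 37 C, 40 h; fluorescence read at 0, 8, 16, 24, 32, 40 h.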

[3] = A CellTox Green Cytotoxicity Assay to monitor cytotoxicity in HepG2 cells - 32 hour (AID 1224883); details: CellTox Green fluorescence; series mostly up to 76.8 µM; also: nearly all actives have a fitted effect of over 50% in size
Procedure, shortened: as §2

[4] = A CellTox Green Cytotoxicity Assay to monitor cytotoxicity in HEK293 cells - 8 hour (AID 1224884); details: CellTox Green fluorescence; series mostly up to 76.8 µM; also: nearly all actives have a fitted effect of over 35% in size
Procedure, shortened: as §1

[5] = qHTS RealTime-Glo MT Cell Viability Assay in HepG2 cells - 16 hour (AID 1224885); details: RealTime-Glo luminescence; series mostly up to 76.8 µM; also: nearly all actives have a fitted effect of over 50% in size
Procedure, shortened: (§3)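 Real-time, nonlytic viability: 600 HepG2 cells/well mixed with NanoLuc enzyme plus prosubstrate; 5 h settle, compound (DMSO) added by pintool; luminescence monitored over 40 h at 37 C.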

[6] = qHTS RealTime-Glo MT Cell Viability Assay in HEK293 cells - 24 hour (AID 1224886); details: RealTime-Glo luminescence; series mostly up to 76.8 µM; also: top concentration of the series differs between compounds; nearly all actives have a fitted effect of over 50% in size
Procedure, shortened: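 Cells + reagent dispensed (600 cells/well, HEK293) → 5 h at 37 C/5% CO2 → 23 nL compound in DMSO pinned → 40 h at 37 C → luminescence read at 0, 8, 16, 24, 32, 40 h.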

[7] = qHTS RealTime-Glo MT Cell Viability Assay in HEK293 cells - 8 hour (AID 1224887); details: RealTime-Glo luminescence; series mostly up to 76.8 µM; also: top concentration of the series differs between compounds; nearly all actives have a fitted effect of over 50% in size
Procedure, shortened: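 Luminescence readout at each listed time point; HEK293, 600 cells/well, RealTime-Glo MT reagent added with cells; compounds pinned (23 nL in DMSO) after 5 h at 37 C; continuous culture at 37 C.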

[8] = A CellTox Green Cytotoxicity Assay to monitor cytotoxicity in HEK293 cells - 16 hour (AID 1224888); details: CellTox Green fluorescence, active compounds read high; series mostly up to 76.8 µM; also: nearly all actives have a fitted effect of over 35% in size
Procedure, shortened: as §1

[9] = qHTS RealTime-Glo MT Cell Viability Assay in HepG2 cells - 0 hour (AID 1224889); details: RealTime-Glo luminescence; series mostly up to 76.8 µM; also: nearly all actives have a fitted effect of over 50% in size; also: potency is read from the fitted curve at half-maximal effect
Procedure, shortened: as §3

[10] = A CellTox Green Cytotoxicity Assay to monitor cytotoxicity in HepG2 cells - 8 hour (AID 1224890); details: CellTox Green fluorescence; series mostly up to 76.8 µM; also: nearly all actives have a fitted effect of over 45% in size
Procedure, shortened: as §2

[11] = qHTS assay to identify small molecule antagonists of the estrogen receptor alpha (ER-alpha) signaling pathway using the BG1 cell line in the presence of 0.1 nM 17-beta-estradiol - cell viability counter screen (AID 1259241); details: VM7Luc4E2 (BG1) viability, CellTiter-Fluor protease, 22 h, 0.1 nM estradiol agonist added; series mostly up to 92.4 µM; also: nearly all actives have a fitted effect of over 40% in size
Procedure, shortened: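 Viability in VM7Luc4E2 cells after 22 hr compound exposure under 0.1 nM 17beta-estradiol stimulation, by CellTiter-Fluor.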

[12] = qHTS assay to identify small molecule antagonists of the androgen receptor (AR) signaling pathway using the MDA cell line in the presence of 0.5 nM R1881 - cell viability counter screen (AID 1259242); details: MDA-kb2 viability, CellTiter-Fluor protease fluorescence, 16 h; series mostly up to 92.4 µM; also: nearly all actives have a fitted effect of over 45% in size
Procedure, shortened: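 Live-cell protease fluorescence, CellTiter-Fluor, 30 min at 37C. Cells: MDA-kb2, 3,000/well, preincubated 5 hr. Compounds plus 0.5 nM R1881 final, 16 hr, 37C, 0% CO2.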

[13] = target: Estrogen receptor (Homo sapiens) (UniProt P03372); experiment: qHTS assay to identify small molecule antagonists of the estrogen receptor alpha (ER-alpha) signaling pathway using the BG1 cell line in the presence of 0.1 nM 17-beta-estradiol (AID 1259244); details: VM7Luc4E2 (BG1) ERE-luciferase, antagonist mode, 0.1 nM E2, 22 h; series mostly up to 92.4 µM; also: nearly all actives have a fitted effect of over 50% in size
Estrogen receptor (Homo sapiens), sequence (P03372 whole entry, looked up): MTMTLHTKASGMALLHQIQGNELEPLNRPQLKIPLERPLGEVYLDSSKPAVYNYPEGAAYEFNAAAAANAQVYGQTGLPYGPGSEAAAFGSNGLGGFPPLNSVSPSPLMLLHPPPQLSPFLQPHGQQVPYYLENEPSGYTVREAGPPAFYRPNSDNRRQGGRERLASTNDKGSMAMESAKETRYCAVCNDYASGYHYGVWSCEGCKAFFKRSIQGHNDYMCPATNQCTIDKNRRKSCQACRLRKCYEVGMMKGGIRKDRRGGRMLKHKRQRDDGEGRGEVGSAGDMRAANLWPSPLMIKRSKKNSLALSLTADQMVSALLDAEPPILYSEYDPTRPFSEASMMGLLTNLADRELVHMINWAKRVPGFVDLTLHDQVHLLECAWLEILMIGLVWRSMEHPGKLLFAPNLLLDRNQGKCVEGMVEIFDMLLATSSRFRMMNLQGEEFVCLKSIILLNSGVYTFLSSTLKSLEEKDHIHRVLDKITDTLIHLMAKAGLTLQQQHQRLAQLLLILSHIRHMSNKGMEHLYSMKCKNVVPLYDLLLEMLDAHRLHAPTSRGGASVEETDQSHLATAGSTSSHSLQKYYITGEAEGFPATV
Procedure, shortened: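 Luminescence after ONE-Glo (30 min, room temperature) measured ERE-luciferase activity in VM7Luc4E2 cells treated 22 h with compound and 0.1 nM final 17beta-estradiol as stimulator.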

[14] = qHTS assay to identify small molecule HDAC inhibitors - cell viability counter screen (AID 1259365); details: HCT-116 viability, CellTiter-Glo ATP luminescence, 2 h; series mostly up to 92.4 µM; also: nearly all actives have a fitted effect of over 50% in size
Procedure, shortened: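 Cytotoxicity was gauged in wild-type HCT-116 cells after a brief 2hr treatment with DMSO-dissolved compounds at 37C and 5% CO2, using CellTiter-Glo luminescence developed for 30min at room temperature.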

[15] = qHTS assay to identify small molecule antagonists of the sonic hedgehog signaling (Shh) pathway - cell viability counter screen (AID 1259367); details: NIH/3T3 Gli1-Luc viability, CellTiter-Fluor, 24 h; series mostly up to 92.4 µM; also: nearly all actives have a fitted effect of over 55% in size
Procedure, shortened: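 Cytotoxicity was assessed in parallel with Shh reporter activity by measuring live-cell protease fluorescence (CellTiter-Fluor) in NIH/3T3 cells stably carrying Gli1-Luc, treated with compound under conditioned medium stimulation for 23 hr plus 1 hr reagent incubation.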

[16] = qHTS assay to identify small molecule agonists of the sonic hedgehog signaling (Shh) pathway (AID 1259368; calls by dose curve;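 also: NIH/3T3-derived 3T3Gli1-Luc cells carrying a stable Gli1-driven firefly luciferase reporter; nearly all actives have a fitted effect of over 15% in size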); details: NIH/3T3 Gli1-Luc reporter, luciferase, 24 h, active compounds read high; series mostly up to 92.4 µM
Procedure, shortened: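 Read-out: firefly luciferase luminescence from a Gli1 response element reporter stably integrated in NIH/3T3-derived 3T3Gli1-Luc cells, measured 30 min at room temperature after reagent addition. Compound exposure lasted 24 hr at 37 C, 5% CO2.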

[17] = qHTS assay to identify small molecule HDAC inhibitors (AID 1259364); details: HCT-116 HDAC-Glo I/II luminescence, 2 h; series mostly up to 92.4 µM;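 also: wild-type HCT-116 cells with endogenous class I/II HDAC activity; top concentration of the series differs between compounds; nearly all actives have a fitted effect of over 45% in size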
Procedure, shortened: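 HCT-116 (wild type), 1,500 cells/well, overnight; compound 2 hr 37C 5% CO2; HDAC-Glo I/II reagent 30 min RT; luminescence readout.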

[18] = qHTS assay to identify small molecule agonists of the sonic hedgehog signaling (Shh) pathway - cell viability counter screen (AID 1259366); details: NIH/3T3 Gli1-Luc viability, CellTiter-Fluor, 24 h; series mostly up to 92.4 µM; also: nearly all actives have a fitted effect of over 50% in size
Procedure, shortened: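 Stable Gli1-Luc NIH/3T3 clone, 2,000 cells/well. Compound exposure 24hr at 37C. Read-out: CellTiter-Fluor fluorescence.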

[19] = qHTS assay to identify small molecule phospholipidosis (PLD) inducers (AID 1259344; active = well fitted curve in the direction sought with a large enough effect; an effect the other way counts as inactive or inconclusive); details: HepG2 phospholipidosis, LipidTOX Red imaging, 24 h; series mostly up to 38.3 µM
Procedure, shortened: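 Cells (HepG2, 900 per well) attach for 4 h, receive LipidTOX Red and compound together, incubate 24 h at 37 C, are fixed 30 min with paraformaldehyde/Hoechst, then imaged at one site per well.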

[20] = target: Androgen receptor (Homo sapiens) (UniProt P10275); experiment: qHTS assay to identify small molecule antagonists of the androgen receptor (AR) signaling pathway using the MDA cell line in the presence of 0.5 nM R1881 (AID 1259243); details: MDA-kb2 MMTV-luciferase, R1881 0.5 nM, 16 h; series mostly up to 42.5 µM; also: nearly all actives have a fitted effect of over 50% in size
Androgen receptor (Homo sapiens), sequence (P10275 whole entry, looked up): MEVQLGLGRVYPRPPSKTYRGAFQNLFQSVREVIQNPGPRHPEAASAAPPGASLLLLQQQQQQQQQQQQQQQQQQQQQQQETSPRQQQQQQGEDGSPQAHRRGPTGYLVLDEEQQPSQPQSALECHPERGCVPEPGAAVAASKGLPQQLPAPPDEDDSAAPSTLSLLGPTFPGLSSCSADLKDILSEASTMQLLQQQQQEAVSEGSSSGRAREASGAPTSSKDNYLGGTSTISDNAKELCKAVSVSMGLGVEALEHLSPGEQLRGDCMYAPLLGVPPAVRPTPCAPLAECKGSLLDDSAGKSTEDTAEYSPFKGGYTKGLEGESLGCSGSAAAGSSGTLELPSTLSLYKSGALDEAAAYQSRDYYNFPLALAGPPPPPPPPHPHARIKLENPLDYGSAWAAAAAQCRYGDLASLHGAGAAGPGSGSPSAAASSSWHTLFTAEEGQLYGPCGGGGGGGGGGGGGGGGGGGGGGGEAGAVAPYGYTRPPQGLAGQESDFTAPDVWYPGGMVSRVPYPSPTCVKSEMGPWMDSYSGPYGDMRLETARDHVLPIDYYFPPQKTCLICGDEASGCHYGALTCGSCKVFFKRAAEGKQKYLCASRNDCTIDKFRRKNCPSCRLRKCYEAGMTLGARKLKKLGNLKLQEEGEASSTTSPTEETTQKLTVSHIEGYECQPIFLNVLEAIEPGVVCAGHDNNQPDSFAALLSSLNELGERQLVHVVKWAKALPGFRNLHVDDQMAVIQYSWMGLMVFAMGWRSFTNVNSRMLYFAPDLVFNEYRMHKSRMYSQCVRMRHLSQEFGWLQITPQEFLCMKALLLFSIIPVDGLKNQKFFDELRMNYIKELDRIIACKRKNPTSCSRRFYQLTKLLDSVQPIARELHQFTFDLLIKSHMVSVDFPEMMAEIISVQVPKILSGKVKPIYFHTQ
Procedure, shortened: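 MDA-kb2, MMTV-luc (AR/GR elements); 3,000 cells/well; cpd + 0.5 nM R1881 final; 16 hr 37C, 0% CO2; ONE-Glo 30 min RT; luminescence.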

Measured: Potency

CC(=O)c1ccccc1[N+](=O)[O-]
not listed: [17] | [18] | [19] | [20]
inactive: all other assays above

CC1(C)[C@@H]2CC[C@@]1(C)[C@H](O)C2
not listed: [8] | [13] | [19] | [20]
inactive: all other assays above

COc1ccnc(CS(=O)c2nc3cc(OC(F)F)ccc3[nH]2)c1OC (stereo unspecified)
not listed: [8] | [19] | [20]
inactive: all other assays above

O=C(CO)[C@@H](O)[C@H](O)[C@H](O)CO
not listed: [8] | [20]
inactive: all other assays above

Cc1ccc(-c2ncc(Cl)cc2-c2ccc(S(C)(=O)=O)cc2)cn1
not listed: [6]
inactive: all other assays above

CCN(CC#N)c1cccc(C)c1
not listed: [8] | [15] | [19] | [20]
inactive: all other assays above

CC1=CC(=O)[C@H]2C[C@@H]1C2(C)C
not listed: [6] | [16] | [19] | [20]
inactive: all other assays above

CC(C)c1ccc2ncccc2c1
not listed: [8] | [19] | [20]
inactive: all other assays above

CCCC[N+](C)(CCCC)CCCC
not listed: [8] | [19] | [20]
inactive: all other assays above

CC1=NS(=O)(=O)c2cc(Cl)ccc2N1
not listed: [6] | [18] | [20]
inactive: all other assays above

CCOC(=O)c1ccccc1
not listed: [8] | [16] | [19] | [20]
inactive: all other assays above

CCCC(=O)O[C@]1(C(=O)CC)CC[C@H]2[C@@H]3CCC4=CC(=O)CC[C@]4(C)[C@H]3[C@@H](O)C[C@@]21C
active: [9] 1690 nM
not listed: [6] | [19] | [20]
inactive: all other assays above

O=C(O)CC(C(=O)O)S(=O)(=O)O (stereo unspecified)
not listed: [11] | [19] | [20]
inactive: all other assays above

CCOCC(C)O (stereo unspecified)
not listed: [8] | [19] | [20]
inactive: all other assays above

C[C@@H]1C[C@H]2[C@@H]3C[C@H](F)C4=CC(=O)C(Cl)=C[C@]4(C)[C@@]3(F)[C@@H](O)C[C@]2(C)[C@@]1(O)C(=O)CO
not listed: [9] | [15] | [16] | [18] | [20]
inactive: all other assays above
